Luciferase inh: firefly luciferase inhibition. Potency, µM (doses to about 57.1 µM), inactives show top-dose activity change, negative = inhibition, actives largely listed as inhibitors. 2.2% of 72,000 active. AID 411. purified firefly luciferase, luminescence, 8 min; note: potency is the fitted concentration of half-maximal effect; % is set by controls: 0 for no effect and ±100 for the full control effect; nearly all actives have a fitted effect of over 40% in size
Target sequence (P08659 whole entry, looked up): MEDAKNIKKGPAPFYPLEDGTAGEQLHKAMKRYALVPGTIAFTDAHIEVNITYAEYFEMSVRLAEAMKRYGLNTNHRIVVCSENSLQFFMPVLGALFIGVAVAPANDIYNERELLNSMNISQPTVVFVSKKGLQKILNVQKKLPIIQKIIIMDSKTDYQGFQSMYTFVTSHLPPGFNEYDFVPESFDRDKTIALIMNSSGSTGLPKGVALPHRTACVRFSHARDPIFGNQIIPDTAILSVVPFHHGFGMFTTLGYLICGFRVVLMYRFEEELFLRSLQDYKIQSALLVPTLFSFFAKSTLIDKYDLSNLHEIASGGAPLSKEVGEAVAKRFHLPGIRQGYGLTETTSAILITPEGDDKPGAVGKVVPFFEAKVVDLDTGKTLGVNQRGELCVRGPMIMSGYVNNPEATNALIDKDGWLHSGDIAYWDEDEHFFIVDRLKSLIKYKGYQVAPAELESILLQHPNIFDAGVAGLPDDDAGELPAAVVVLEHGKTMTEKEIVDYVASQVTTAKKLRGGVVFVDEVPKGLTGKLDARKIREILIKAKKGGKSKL
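qHTS concentration-response profiling: light output of P. pyralis luciferase with luciferin and 10 uM ATP, imidazole buffer pH 7.2. Read by luminescence after 8-min room-temperature incubation.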
HBB splice mod: alters splicing of the hemoglobin beta chain; Potency, µM (top dose mostly 46.1 µM), for inactives: top-dose activation, actives largely listed as activators; HBB splicing reporter cell assay, activation; EGFP reporter with mutant IVS2-654 intron; response scale: normalised to 500 nM splice-correcting PNA; 0.06% of 65,000 active; note: potency is the fitted concentration of half-maximal effect; 0% is about no effect
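Compounds were applied for 2 days to HeLa EGFP-654 cells, 500/well in Optimem with 2% FCS. The reporter's EGFP is disrupted by mis-splicing of beta-globin intron IVS2-654. Readout: summed well GFP fluorescence from 488 nm laser scanning; reference was 500 nM antisense […] 654 PNA.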
Epigenetic mod: derepresses silenced GFP locus in mouse C127i cells | mouse C127i GFP locus derepression, cytometry, 30 h | Potency, µM (top dose mostly 46.1 µM), for inactives: top-dose GFP derepression (activation) | 0.09% of 68,000 active | AID 597; note: % of control where 0% means no effect
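Derepression screen: silenced CMV-GFP reporter in murine C127i cells, 30 h compound incubation at 37 C, washed cells imaged by laser-scanning cytometer to enumerate GFP-expressing objects of 20 to 120 um.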
Bst PK mod: alters activity of Bacillus stearothermophilus pyruvate kinase; purified pyruvate kinase, luminescence ATP production; ribose 5-phosphate activator present at AC10; Potency, µM; 1.2% of 51,000 active; in the data active = potency below about 11 µM; inconclusive = mostly about 12 µM to 25 µM;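 the screen sought inhibitors and activators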;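 note: potency is the fitted concentration of half-maximal effect; scaled between full activation by ribose 5 phosphate and full inhibition by luteolin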
An asterisk follows results filed as active; i = inactive; ? = inconclusive; . = not tested or not shown; ! = not active in a repeat; [ ] = another dose, or the depositor's remark. The list is not random: actives were taken first. Their share in the collection is about 2.6%. Unless noted, calls come from the whole dose curve; as a rule, active = well fitted curve in the direction sought with a large enough effect; inconclusive = small, poorly fitted or top-dose-only effect, or another doubt; inactive = no such curve, though single readings can be large; an effect the other way counts as inactive or inconclusive.

SMILES	Luciferase inh	HBB splice mod	Epigenetic mod	Bst PK mod
COC(=O)[C@@]1(Cc2ccc(OC)cc2)[C@H]2c3cc(C(=O)N4CCCC4)n(Cc4cc(C)n(C)n4)c3C[C@H]2CN1C(=O)c1ccccc1	.	-1%	.	.
O=C(O)CSCc1cccc2ccccc12	-1%[11.4 µM]	1%[9.22 µM]	0%[9.22 µM]	.
COc1cccc(-n2nnc3c(=O)n(Cc4ccc(Cl)cc4)cnc32)c1	1%	0%[1.84 µM]	6%	>57
S=C(Nc1ccccn1)c1ccccn1	20µM*	0%[9.22 µM]	4µM*	.
Cc1ccc(NC(=O)c2ccccc2O)cc1	5µM*	-2%	-1%	6.3*
Cc1ccnc(NC(=O)C2CCN(S(=O)(=O)c3cccc4nsnc34)CC2)c1	3%	-1%	0%	i
CC(=O)Nc1cccc(-c2nc3ccc(NC(C)=O)cc3[nH]2)c1	16µM*	.	-6%	i
CCOc1ccc(-c2nnc(N)o2)cc1	-14%	1%	1%	.
CN=CC1=C(O)c2ccccc2C1=O	1%	3%	0%	.
C=CCNc1nc(N)c(C(=O)c2ccc3c(c2)OCO3)s1	-16%	0%[57.5 µM]	6%	>57
COc1ccc2nc(NC(=O)c3cnccn3)sc2c1	13µM*	-3%	-2%	i
O=C(CSc1nc2ccccc2o1)Nc1nc2c(s1)CCCC2	10µM*	1%	1%	i
COc1ccc(NC(=O)c2ccco2)cc1N	-18%	-6%	3%	>57
O=C(Cc1ccc(F)cc1)OCC(=O)c1cc2ccccc2o1	-44%	-4%	2%	>57
COc1cccc(-c2cc(=O)c3ccccc3o2)c1N	13µM*	-1%	1%	.
CCCOc1ccc(C(=O)Nc2ccc(N(C)C)cc2)cc1	-26%	0%[0.0738 µM]	6%	.
CC(=O)O[C@H]1CC[C@@]2(C)C(=CC[C@@H]3[C@@H]4CC[C@H](c5cc(C(F)(F)F)n(C(C)=O)n5)[C@]4(C)CC[C@@H]32)C1	3%[11.4 µM]	-1%[9.22 µM]	-6%[9.22 µM]	.
COc1cccc(/C=C/C2=CC3(C)CC2(C)C(c2cccc(OC)c2)CC3=O)c1 (stereo unspecified)	.	0%[9.22 µM]	.	.
O=C(CSc1nc2ccccc2o1)Nc1nc2ccccc2s1	1%	.	1%	>57
Cn1c(=O)c2cc(S(=O)(=O)N3CCOCC3)ccc2n(C)c1=O	3%	-1%	-4%	>57
Cc1csc(SCc2nnc(-c3ccccc3Br)o2)n1	20µM*	0%[57.5 µM]	0%	.
O=C(Nc1ccc(O)c(C(=O)O)c1)c1ccc2c(c1)C(=O)N(CC1CCCO1)C2=O (stereo unspecified)	13µM*	4%	6%	.
O=C(Nc1ccc2c(c1)OCCO2)c1ccc(Cl)c(S(=O)(=O)N2CCOCC2)c1	-9%	1%	0%	>57
Cc1ccc2nc(C(O)C(O)c3nc4ccc(C)cc4[nH]3)[nH]c2c1 (stereo unspecified)	-28%	.	-1%	.
COc1ccc(COC(=O)N/N=C2/C[C@@H](O)[C@@H](O)[C@@H]3[C@@H]4C(=O)N(C(C)(C)C)C(=O)[C@H]4CC[C@@H]23)cc1	1%[11.4 µM]	2%[9.22 µM]	.	.
SMILES	Luciferase inh	HBB splice mod	Epigenetic mod	Bst PK mod
Cn1c(NC(=O)c2cc(-c3ccc4c(c3)OCO4)nc3ccccc23)cc(=O)n(C)c1=O	2.5µM*	-1%	-2%	4.1*
c1ccc(CCc2nc(-c3ccccn3)no2)cc1	-22%	0%	0%	>57
O=C(Nc1ccc2nc(-c3cccnc3)[nH]c2c1)c1ccco1	16µM*	0%	2%	.
Oc1ccccc1-c1nnc(COc2ccc(Cl)cc2Cl)o1	13µM*	-1%	.	.
Oc1ccc(COCc2ccccc2)c2cccnc12	-2%	.	3.2µM*	>57
O=C(OCc1c(Cl)cccc1Cl)c1ccccn1	0%	-4%	1%	3.8*
Cc1ccc(-c2nc(-c3nccc4ccccc34)oc2-c2ccccc2)cc1	3.2µM*	7%[9.22 µM]	0%[9.22 µM]	.
c1ccc2c(N3CCNCC3)nc(-c3ccc4c(c3)OCO4)nc2c1	-2%[2.29 µM]	5%	-1%[9.22 µM]	.
OCCN1CCN(c2nc(-c3ccccc3)nc3c2oc2ccccc23)CC1	3%	-2%[57.5 µM]	2%	6*
CC(C)(C)c1ccc(-c2nc(C#N)c(NCc3ccncc3)o2)cc1	20µM*	1%[0.369 µM]	2%	.
CN[C@@H]1NC(=O)c2ccccc2N1Cc1ccc(F)cc1	2%[11.4 µM]	-1%[9.22 µM]	-1%[9.22 µM]	.
c1cncc(-c2nc(-c3ccc4c(c3)OCO4)cs2)c1	13µM*	0%[57.5 µM]	2%	?
CNC(=O)c1cc2ccccc2o1	-1%[25.5 µM]	.	4%[20.6 µM]	>26
CCc1ccc2oc(-c3cc(N)ccc3O)nc2c1	1µM*	1%[57.5 µM]	-3%	1.2*
c1ccc(CNc2ncnc3c2cnn3-c2ccccc2)cc1	-5%	-2%[57.5 µM]	-7%	>57
CCN(CC)C(=O)c1csc(Nc2ccc(C)cc2)n1	-2%	-1%	-1%	>57
COC(=O)CC1C(=O)NCCN1C(=O)CSc1nnc(Nc2ccc(OC)cc2)s1 (stereo unspecified)	16µM*	0%	0%	.
O=C(Nc1ccc(-c2nc3ccccc3[nH]2)cc1)c1ccco1	4µM*	0%	0%	3.9*
Cc1occc1C(=O)Nc1ccc2c(c1)OCCO2	20µM*	-1%	-2%	i
Cn1cccc1-c1nc2ccc(NC(=O)c3ccccc3)cc2[nH]1	-17%	-2%	-3%	.
c1ccc(OCCSc2nnc3sc4ccccc4n23)cc1	25µM*	0%[57.5 µM]	2%	?
Cc1nn(-c2ccccn2)c2nc(-c3cccs3)cc(C(=O)N3CCOCC3)c12	-43%	-1%	-3%	7.1*
O=C(CSc1ccc(-c2nc3ccccc3[nH]2)cn1)N1CCN(C(=O)c2ccco2)CC1	20µM*	-4%	1%	i
CC(C)[C@](N)(C(=O)O)c1ccccc1	6%[11.4 µM]	4%[9.22 µM]	-3%[9.22 µM]	.
O=C1C(C=Nc2ccccc2O)=C(O)c2ccccc21	7.9µM*	0%	2%	7.3*
CC1CCc2nc(NC(=O)C3CCCO3)sc2C1 (stereo unspecified)	13µM*	-1%	3%	i
Cc1nc(Nc2nc3ccccc3o2)nc2c1CCC2	7.9µM*	-1%	0%	.

Source: PubChem BioAssay
